In PubChem BioAssay (NCI):
About 83,000 compounds went through this panel and 20% of them were active in at least one assay; those are over-represented in the sample as a whole.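 Results are percent growth after 48 hours of single-concentration exposure. 100 means growth as in untreated cells, lower positive values show inhibition; negative values down to -100 show cell death.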 Activity calls are given as the source filed them. Rule for the calls: active = growth percent below 10; inactive = the rest.

The compounds below were run on MDA-MB-468 breast (assay: NCI-60 one-dose screen, 48 h (100 = growth as untreated, 0 = no growth, -100 = all killed)). Settings: 10 µM unless noted.

| SMILES | growth |
| --- | --- |
| C=C(C)[C@@H]1CC[C@]2(C=O)CC[C@]3(C)[C@H](CC[C@@H]4[C@@]5(C)CCCNC(C)(C)[C@@H]5CC[C@]43C)[C@@H]12 | 64.6% (inactive) |
| COc1cnc2c(c1)C(=O)c1c-2n(CCCN2CCC(O)CC2)c(=O)c2cc(Cl)ccc12 | 38.5% (inactive) |
| COC(=O)c1nc(N)nc(C(=O)OC)c1C(=O)c1cccc2ccccc12 | 97.6% (inactive) |
| C[C@]12C[C@H](O)[C@H]3[C@@H](CCC4=CC(=O)CC[C@@]43C)[C@@H]1CC[C@@H]2C(=O)CO | 84.4% (inactive) |
| COc1cnc2c(c1)C(=O)c1c-2n(CCCn2ccnc2)c(=O)c2cc(OC)c(OC)cc12 | -25.7% (active) |
| C=C1CC[C@@H]2[C@](C)(COC(C)=O)[C@H](OC(C)=O)CC[C@@]2(C)[C@@H]1CC(Nc1ccc(S(=O)(=O)Nc2nc(C)cc(C)n2)cc1)C1=CCOC1=O (stereo not given in full) | 41% (inactive) |
| COC(=O)c1c2c(n3ccccc13)C(=O)c1ccccc1C2=O | 95.7% (inactive) |
| CCN(CC)c1ccc(/C=N/NC(=O)c2ccc(S(C)(=O)=O)cc2)c(O)c1 | 1.2% (active) |
| COc1ccc(CN2c3ccccc3Sc3ccccc32)c(F)c1 | 2.44% (active) |
| Cc1cc[n+](CCCCCCCCCC[n+]2ccc(C)cc2)cc1 | 6.78% (active) |
| CCN1C(=O)N(CC)C2SC(N/N=C/C=C/c3ccccc3OC)=NC21 (stereo not given) | 36.8% (inactive) |
| CCCCCCCCCCCCc1ccc([N+](CC)(CC)CC)cc1 | -5.49% (active) |
| O=C(c1ccccc1)c1ccc(-c2ccc(O)cc2)cc1 | -16.5% (active) |
| O=C(c1ccc(Cl)cc1)C1[C@H](c2ccc(Cl)cc2)[C@@H](c2ccccc2)NC12C(=O)Nc1ccccc12 (stereo not given in full) | 50.7% (inactive) |
| CC(=O)Oc1ccccc1C(=O)Nc1ccc(C(=O)/C=C/c2ccncc2)cc1 | 4.04% (active) |
